# Results published in article PMC4336329 (PLoS ONE, 2015).
# In all, about 310,000 compounds went through this assay and about 14,000 (4.5%) showed an effect of 50% or more. The effect is printed as a negative number. This is one part of a sample in which strong results are shown more often than they occur.
# Biological target: human ether-à-go-go-related gene (hERG) potassium channel (human, UniProt Q12809)
# Experiment: primary screen, population patch clamp on CHO cells stably expressing hERG; higher = less effect of the substance
# 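Also: peak tail current of the secondary pulse compared with the same well before compound.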
# human ether-à-go-go-related gene (hERG) potassium channel, sequence (Q12809 whole entry, looked up): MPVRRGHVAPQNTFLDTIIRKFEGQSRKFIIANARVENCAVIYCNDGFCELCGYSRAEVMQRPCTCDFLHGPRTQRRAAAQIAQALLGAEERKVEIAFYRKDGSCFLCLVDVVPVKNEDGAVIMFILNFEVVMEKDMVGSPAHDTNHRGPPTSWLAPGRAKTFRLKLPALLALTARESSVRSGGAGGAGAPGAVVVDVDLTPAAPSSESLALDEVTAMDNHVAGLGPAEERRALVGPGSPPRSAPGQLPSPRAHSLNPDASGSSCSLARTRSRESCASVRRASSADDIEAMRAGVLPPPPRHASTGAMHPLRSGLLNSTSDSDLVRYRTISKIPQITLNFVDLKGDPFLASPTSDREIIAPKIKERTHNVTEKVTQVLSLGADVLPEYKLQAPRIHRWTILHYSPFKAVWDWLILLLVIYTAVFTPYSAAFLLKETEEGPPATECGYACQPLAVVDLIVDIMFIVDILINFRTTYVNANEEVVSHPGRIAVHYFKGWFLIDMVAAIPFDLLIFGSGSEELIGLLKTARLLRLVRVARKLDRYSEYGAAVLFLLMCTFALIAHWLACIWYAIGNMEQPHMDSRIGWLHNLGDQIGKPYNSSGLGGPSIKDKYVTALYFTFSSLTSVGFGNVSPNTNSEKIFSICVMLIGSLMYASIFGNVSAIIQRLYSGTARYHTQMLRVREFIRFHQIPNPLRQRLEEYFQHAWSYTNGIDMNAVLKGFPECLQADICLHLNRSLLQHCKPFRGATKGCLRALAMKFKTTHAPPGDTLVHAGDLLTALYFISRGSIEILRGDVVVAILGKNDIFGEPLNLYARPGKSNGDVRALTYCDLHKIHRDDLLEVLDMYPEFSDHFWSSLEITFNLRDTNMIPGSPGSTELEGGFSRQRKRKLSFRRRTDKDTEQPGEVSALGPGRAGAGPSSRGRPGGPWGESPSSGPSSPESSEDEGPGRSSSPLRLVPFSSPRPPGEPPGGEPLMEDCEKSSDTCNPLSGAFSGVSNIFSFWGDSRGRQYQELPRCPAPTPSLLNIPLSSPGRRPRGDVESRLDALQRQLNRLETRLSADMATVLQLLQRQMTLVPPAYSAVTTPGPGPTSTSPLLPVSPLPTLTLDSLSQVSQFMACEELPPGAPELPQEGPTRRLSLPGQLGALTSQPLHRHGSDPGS
row,SMILES,"hERG current change (%, negative = inhibition) at 10uM"
1,CCOC(=O)C(Cc1ccccc1)NC(=O)CCCC(=O)c1ccccc1 (stereo not drawn),0.911%
2,CCn1c(SCC(=O)N/N=C/C=C\c2ccco2)nc2ccccc21,-9.42%
3,COc1ccc(CC(=O)NNC(=O)CCC(=O)Nc2cc(C)ccc2C)cc1,10.4%
4,CCCn1c(CN2CCN(c3cccc(Cl)c3)CC2)nc2c1c(=O)n(C)c(=O)n2C,-63.6%
5,COc1ccc(-c2nc3ccccc3c(=O)n2N)cc1,-13.7%
6,COc1ccc(F)c(CN2CCCC(CO)(Cc3cccc(Cl)c3)C2)c1 (stereo not drawn),-30.6%
7,Cc1ccc(C(=O)Nc2nnc(Cc3ccccc3)s2)cc1,9.35%
8,CC(C)(C)c1ccc(C(=O)NCCC(=O)Nc2cc(Cl)ccc2N2CCOCC2)cc1,-2.31%
9,CCN(CC)S(=O)(=O)c1ccc(NC(=O)CSc2ncnc3ccccc23)cc1,-8.71%
10,Cc1ccc(CN2CCN(Cc3ccccc3-c3ccco3)CC2CCO)o1 (stereo not drawn),-22.3%
11,CN1CCc2nc(NC(=O)COc3ccc(C#N)cc3)sc2C1,-7.85%
12,O=C(Oc1ccc(F)cc1)c1ccc2c(=O)n3c(nc2c1)CCC3,-21.6%
13,CC(C)(C)NC(=O)CCCSc1nc2ccccc2s1,-24.4%
14,COc1ccc(Nc2nnc(-c3ccccc3)c3ccccc23)cc1C(=O)N1CCCCC1,-73%
15,Br.CN1C(c2ccc(F)cc2)=CS/C1=C(/C#N)c1nnc(N2CCOCC2)n1-c1ccccc1,-23.8%
16,COc1ccc(C(=O)NC(=S)Nc2cccc3nc(C)ccc23)cc1OC,8.45%
17,COc1ccc(C(=O)N/C(=C\c2cn(S(=O)(=O)N(C)C)c3ccccc23)C(=O)N2CCN(C)CC2)cc1,-50.8%
18,CCC(=O)Nc1ccc(S(=O)(=O)c2ccc(NC(=O)CC)cc2)cc1,0.428%
19,CCCCCC1CC(/C(C)=N/NC(N)=O)OC1=O (stereo not drawn),-7.05%
20,CC1CCN(CCCNC(=O)C2CCCN(c3ncnc4c3nc3n4CCCCC3)C2)CC1 (stereo not drawn),-3.75%
21,CCN(CC)CCOC(c1ccccc1)c1ccc(C)cc1.Cl (stereo not drawn),-73%
22,CCOc1ccc(S(=O)(=O)Nc2ccccn2)c2ccccc12,10.7%

row,SMILES,"hERG current change (%, negative = inhibition) at 10uM"
1,O=C(c1ccc2oc(Cc3ccc(Cl)cc3)nc2c1)N1CC[C@H](O)C1,4.21%
2,CN1/C(=C\C=O)C(C)(C)c2ccccc21,12.9%
3,CCOC(=O)C(=O)Nc1ccc(OCc2ccccc2)cc1,20.2%
4,COc1cccc(CN2CC=C(c3ccc(F)cc3)CC2)c1,-26.5%
5,COCCNC(=O)/C(C#N)=C/c1c(N2CCN(c3ccccc3)CC2)nc2c(C)cccn2c1=O,5.92%
6,CC12CN(C(=O)c3cccc([N+](=O)[O-])c3)C3(C#N)CC1CCC23C (stereo not drawn),5.65%
7,O=C(Nc1cccc([N+](=O)[O-])c1)c1cccc(C(=O)Nc2cccc([N+](=O)[O-])c2)c1,24.1%
8,O=C(CSc1nnc(NC(=O)c2ccccc2C(=O)O)s1)Nc1ccccc1Cl,24%
9,Cc1cccc(NC(=O)CSc2nc3nc(C)cc(C)n3n2)c1,-32.6%
10,O=C(c1cccc(S(=O)(=O)N2CCCCC2)c1)N1CCN(S(=O)(=O)c2ccc(F)cc2)CC1,-40.6%
11,CCCC(c1nnnn1CC(=O)OCC)N(Cc1cc2c(C)cc(C)cc2[nH]c1=O)C1CCCC1 (stereo not drawn),22.1%
12,CCn1cc(SCC(=O)N2CCc3ccccc32)c2ccccc21,-1.74%
13,COC(=O)C(NNc1ccc(F)cc1)(NC(=O)c1ccccc1)C(F)(F)F (stereo not drawn),-3.67%
14,COC(=O)c1cccc(NC(=O)c2ccc(OC)c(Cl)c2)c1,-65.3%
15,CCC(Sc1nc2ccsc2c(=O)n1-c1ccc(Cl)c(C)c1)C(=O)NCc1ccco1 (stereo not drawn),-16.8%
16,CCCOc1ccc(/C=N/NC(=O)C(C)Sc2ccccn2)cc1OCC (stereo not drawn),14.9%
17,CCOC(=O)c1c(NC(C)=O)sc2c(OC)c(Br)ccc12,2.16%
18,COc1cccc(C2C(=O)N(C3CCCCC3)CC(=O)N2Cc2ccc(F)cc2)c1 (stereo not drawn),-43.8%
19,O=C(NN1C(=O)c2ccccc2NC1c1cccnc1)c1ccc([N+](=O)[O-])cc1 (stereo not drawn),-37.5%
20,CCOc1cccc(C(=O)Nc2ccccc2N2CCN(C(=O)C(C)C)CC2)c1,-70%
21,COc1ccc(CNC(=O)c2ccc3c(c2)N(C)CCS3)cc1,-2.44%
22,Cc1ccc(N2C(=O)C3CC(c4ccccc4)=C4C5C=CC(C6C(=O)N(c7ccc(C)cc7)C(=O)C56)C4C3C2=O)cc1 (stereo not drawn),-73.6%

row,SMILES,"hERG current change (%, negative = inhibition) at 10uM"
1,COc1ccc(CC(=O)Nc2ccc(F)c(Cl)c2)cc1S(=O)(=O)N1CCOCC1,-46.1%
2,COc1ccc(N2Cc3ccccc3C2=O)cc1,16.2%
3,COc1cc(OC)c(C(=O)NNC(=S)NC2CCCCC2)cc1OC,16.6%
4,CCN1CCN(CCCOc2ccc(-c3ccccc3)cc2)CC1,-71.9%
5,CC(C)NC(=O)C(Cc1ccccc1)N1C(=O)c2ccccc2C1=O (stereo not drawn),-4.63%
6,COc1ccc(-c2nnn(Cc3nn[nH]n3)n2)cc1OC,3.25%
7,Cc1noc(C)c1COc1ccccc1C(=O)N1CCN(S(=O)(=O)c2ccccc2F)CC1,-19.2%
8,CSc1ccc(C(=O)C2CCCN(C(=O)c3cccnc3SC)C2)cc1 (stereo not drawn),-32.4%
9,CC(C)(C)NC(=O)NC(=O)CN1C(=O)NC(C)(c2ccccc2)C1=O (stereo not drawn),15.8%
10,O=C(c1ccccc1Cl)N1CCN(Cc2ccc3c(c2)OCO3)CC1,-21.1%
11,Cc1nn(C)c(C)c1S(=O)(=O)N(CC(=O)NCCCOC(C)C)c1ccc(C(C)C)cc1,-69.6%
12,CN(c1ccc(C(=O)N2CCCCC2)cc1)S(=O)(=O)c1cccs1,8.46%
13,Fc1ccc(-c2csc(-c3ccc(C4SCCS4)cc3)n2)cc1F,4.89%
14,N#Cc1cc2c(nc1SCc1cccc(Cl)c1)CCCCC2,8.72%
15,CCOC(=O)c1c(C)nc2ccccc2c1-c1ccccc1.Cl,-30.8%
16,Cc1cc2nc3n(c2cc1C)CC1CC(C(=O)NCc2cccc(Br)c2)N(C)C31 (stereo not drawn),-72.5%
17,c1ccc2[nH]c(CSc3nccs3)nc2c1,-6.76%
18,O=C(CNC(=O)C(c1ccccc1)c1ccccc1)N/N=C/c1ccc(O)cc1O,-4.68%
19,CCCCN1C(=O)c2ccc(C(=O)Nc3ccccc3N3CCOCC3)cc2C1=O,7.18%
20,CCCC(=O)N1CCCC(C(=O)c2ccc(OC)c(OC)c2)C1 (stereo not drawn),12.7%
21,O=C(Nc1ccc(Br)cc1Br)C1CC(=O)N(Cc2ccccc2)C1 (stereo not drawn),10.7%
22,CC(C)n1c(-c2ccco2)csc1=Nc1cccnc1,-10.3%

row,SMILES,"hERG current change (%, negative = inhibition) at 10uM"
1,COc1cc(OC)cc(C(=O)N[C@H](C(=O)Nc2cc(C)cc(C)c2)C(C)C)c1,-54.7%
2,COCCN1C(=O)CS/C1=C(/C#N)C(=O)NCc1ccco1,-7.92%
3,Cc1ccc(C(=O)N[C@@H](C)CN2C3=NC[C@H](C(C)C)N3C[C@H]2Cc2ccc(O)cc2)cc1Br,-77.7%
4,CC(C)(C)c1ccc(OCC(=O)N2CCN(c3ccccn3)CC2)cc1,-51.7%
5,N/C(=N\OC(=O)CCc1ccccc1)c1cccc(Br)c1,1.33%
6,Cc1ccc(N(CC(=O)N2CCN(Cc3ccccc3)CC2)S(C)(=O)=O)cc1C,-7.28%
7,CC(=O)Nc1ccc(N(C(=O)c2cnccn2)C(C(=O)NC2CCCCC2)c2ccc(F)cc2)cc1 (stereo not drawn),0.645%
8,CCCn1c(N2CCN(CC(=O)Nc3ccc4c(c3)OCCO4)CC2)nc2ccccc21.Cl,-60.4%
9,CCOc1ccc(NC(=O)CN2CCN(CC(=O)Nc3ccc(OC)cc3OC)CC2)cc1,-74.2%
10,CN(CCOc1cccc2ccccc12)Cc1ccccc1.O=C(O)C(=O)O,0.659%
11,CC(=O)c1nc2ccccc2n1S(=O)(=O)c1ccc(C)cc1,17.3%
12,CCN(CCNC(=O)C1CCN(S(=O)(=O)c2c(C)noc2C)CC1)c1ccccc1,-1.06%
13,Cc1ccc(C)c(CN2CCC(n3nccc3NC(=O)CCCc3ccccc3)CC2)c1,-54.8%
14,CCCCN(Cc1ccco1)C(=O)Cn1ncc2c(=O)oc3ccc(C)cc3c21,13.2%
15,O=C(NCC1CCN(Cc2ccccc2Cl)CC1)Nc1cccc(Cl)c1,-72%
16,CCn1ncc([C@@H]2C[C@H]3CN(Cc4ccccc4C)C(=O)[C@]34CCCN24)c1C,17.7%
17,C=CCn1c(=O)c(C=Nc2c(OC)cccc2[N+](=O)[O-])c(O)n(CCCC)c1=O,-23.8%
18,Fc1ccc(-c2cc(C(F)(F)F)n3ncnc3n2)cc1,26.8%
19,O=C(NC(=S)Nc1ccccc1N1CCOCC1)c1cccc([N+](=O)[O-])c1,17.6%
20,CC1CC(OC(=O)c2ccccc2)CC(C)N1C.Cl (stereo not drawn),-5.09%
21,COc1ccccc1-c1nnc(SCC(=O)NC2CCCCC2)o1,-27.4%
